Structures can show the parent of a compound that is named as a salt.
Each molecule was assayed on Ruminococcus gnavus DSM 108212 (assay: fold change of 2-Phenylethylamine concentration vs plate DMSO controls (fold change (ratio)); higher = more amine produced, active = hit call of the paper (significant change in both replicates, either direction)). Conditions: incubation time: 27 h, anaerobic, 37 °C;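 for the amine columns active = adjusted P below 0.05 in both replicates with a change the same way and a mean fold change under 0.8 or over 1.25; inactive = the rest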.
Method in brief: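 Anaerobic mGAM cultures of four gut bacterial strains were grown at 37 °C for 27 h in 80 µL wells, starting at OD 0.1 before 1:1 dilution. Compounds were at 20 µM final (sweeteners 50 µM). Whole cultures were extracted with cold acetonitrile/methanol containing 0.1% formic acid and centrifuged. Amines were quantified by LC–triple-quadrupole MS (dynamic MRM) against external calibration curves and drift-corrected within batch. Each value is the fold change versus plate DMSO controls, averaged over 2 biological replicates.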

Fold change of 2-Phenylethylamine concentration, active:
CO/N=C(\C(=O)N[C@@H]1C(=O)N2C(C(=O)[O-])=C(C[n+]3cccc4c3CCC4)CS[C@H]12)c1csc(N)n1 [Cefpirome sulfate] (20 µM) 0.0627
CC(=O)Oc1ccccc1C(=O)Nc1ncc([N+](=O)[O-])s1 [Nitazoxanide] (20 µM) 0.0405

Fold change of 2-Phenylethylamine concentration, inactive:
CC(=O)Nc1nnc(S(N)(=O)=O)s1 [Acetazolamide] (20 µM) 1.09
CCOC(=O)C1=C(C)NC(C)=C(C(=O)OC)C1c1cccc([N+](=O)[O-])c1 (configuration not stated) [Nitrendipine] (20 µM) 0.913
CCCSS/C(CCO)=C(/C)N(C=O)Cc1cnc(C)nc1N [Prosultiamine] (20 µM) 1.16
CC(C)NCC(O)c1ccc(NS(C)(=O)=O)cc1 (configuration not stated) [Sotalol hydrochloride] (20 µM) 1.36
NC(=O)OCC(O)COc1ccc(Cl)cc1 (configuration not stated) [Chlorphensin carbamate] (20 µM) 1.07
C[C@]12CC[C@H]3[C@@H](CCC4=CC(=O)CC[C@@]43C)[C@@H]1CC[C@@H]2C(=O)CO [Deoxycorticosterone] (20 µM) 1.06
OC(CCCN1CCCCC1)(c1ccccc1)c1ccccc1 [Diphenidol hydrochloride] (20 µM) 0.92
Cc1cccc(Nc2ccncc2S(=O)(=O)NC(=O)NC(C)C)c1 [Torsemide] (20 µM) 1.24
CCN(CC)C(=O)Nc1ccc(OCC(O)CNC(C)(C)C)c(C(C)=O)c1 (configuration not stated) [Celiprolol hydrochloride] (20 µM) 1.04
CC(NCCC(c1ccccc1)c1ccccc1)c1ccccc1 (configuration not stated) [Fendiline hydrochloride] (20 µM) 0.98
Oc1c(I)cc(Cl)c2cccnc12 [Clioquinol] (20 µM) 0.809
CCCCC1=NC2(CCCC2)C(=O)N1Cc1ccc(-c2ccccc2-c2nnn[nH]2)cc1 [Irbesartan] (20 µM) 0.929
CCc1ccc(C(=O)C(C)CN2CCCCC2)cc1 (configuration not stated) [Eperisone Hydrochloride] (20 µM) 1.02
CCn1cc(C(=O)O)c(=O)c2cc(F)c(N3CCNC(C)C3)c(F)c21 (configuration not stated) [Lomefloxacin hydrochloride] (20 µM) 1.03
CC(C)OC(=O)C(C)(C)Oc1ccc(C(=O)c2ccc(Cl)cc2)cc1 [Fenofibrate] (20 µM) 1.05
CN1CCCN=C1/C=C/c1cccc(O)c1 [Oxantel pamoate] (20 µM) 1.08
C[C@H]1C[C@H]2[C@@H]3CCC4=CC(=O)C=C[C@]4(C)[C@@]3(F)[C@@H](O)C[C@]2(C)[C@@]1(O)C(=O)CO [Betamethasone] (20 µM) 0.968
Cc1cc(NS(=O)(=O)c2ccc(N)cc2)no1 [Sulfamethoxazole] (20 µM) 0.978
Fc1ccc(C(c2ccc(F)cc2)N2CCN(C/C=C/c3ccccc3)CC2)cc1 [Flunarizine dihydrochloride] (20 µM) 0.977
CN1CCN(CCCN2c3ccccc3Sc3ccc(S(=O)(=O)N(C)C)cc32)CC1 [Thioproperazine dimesylate] (20 µM) 1.06
Cn1c(=O)c2nc[nH]c2n(C)c1=O [Theophylline monohydrate] (20 µM) 1.15
COC(=O)C1=C(C)NC(C)=C(C(=O)OC)C1c1ccccc1[N+](=O)[O-] [Nifedipine] (20 µM) 0.92
O=C(NCc1ncc(C(F)(F)F)cc1Cl)c1c(Cl)cccc1Cl (20 µM) 0.956
CC(=O)CCCCn1c(=O)c2c(ncn2C)n(C)c1=O [Pentoxifylline] (20 µM) 0.947
CN(C)CCc1c[nH]c2ccc(Cn3cncn3)cc12 [Rizatriptan benzoate] (20 µM) 0.989

From the supplement of paper PMC12494721
